PLC-gamma1 inh: inhibitors of human phospholipase C gamma1; P19174; inhibition, % at 12.2 µM; purified PLC-gamma1, fluorogenic substrate, fluorescence; AID 720700; 0.84% of 370,000 active; in the data active = inhibition above about 9.5%
ADAM10 inh: inhibits human ADAM10. O14672. recombinant ADAM10, EDANS/DABCYL FRET peptide cleavage, 3 h. inhibition, % at 7 µM. 0.62% of 370,000 active. AID 720582;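 active = inhibition above a per-campaign cutoff equal to the mean of compounds falling between control-based bounds plus 3 SD, cut at about 20% in these data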;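 also: 0% = DMSO wells while the 100% control is not disclosed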
ADAM17 inh: ADAM17 inhibition, QFRET primary screen. P78536. recombinant ADAM17, EDANS/DABCYL FRET peptide cleavage. inhibition, % at 6.95 µM. 0.83% of 370,000 active. AID 720648;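 active = inhibition above the mean of compounds lying between control limits plus 3 SD, set per campaign, cut at about 8.5% in these data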;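 also: 0% = DMSO-only wells as the low control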
PLC-beta3 inh: PLC-beta3 (human) inhibition, primary screen. Q01970. Purified PLC-beta3, fluorogenic substrate, fluorescence. inhibition, % at 12.2 µM. 0.18% of 370,000 active; in the data active = inhibition above about 11%;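 also: 0% = median of compound wells on plate and 100% = full blocker control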
Target sequence (Q01970 whole entry, looked up): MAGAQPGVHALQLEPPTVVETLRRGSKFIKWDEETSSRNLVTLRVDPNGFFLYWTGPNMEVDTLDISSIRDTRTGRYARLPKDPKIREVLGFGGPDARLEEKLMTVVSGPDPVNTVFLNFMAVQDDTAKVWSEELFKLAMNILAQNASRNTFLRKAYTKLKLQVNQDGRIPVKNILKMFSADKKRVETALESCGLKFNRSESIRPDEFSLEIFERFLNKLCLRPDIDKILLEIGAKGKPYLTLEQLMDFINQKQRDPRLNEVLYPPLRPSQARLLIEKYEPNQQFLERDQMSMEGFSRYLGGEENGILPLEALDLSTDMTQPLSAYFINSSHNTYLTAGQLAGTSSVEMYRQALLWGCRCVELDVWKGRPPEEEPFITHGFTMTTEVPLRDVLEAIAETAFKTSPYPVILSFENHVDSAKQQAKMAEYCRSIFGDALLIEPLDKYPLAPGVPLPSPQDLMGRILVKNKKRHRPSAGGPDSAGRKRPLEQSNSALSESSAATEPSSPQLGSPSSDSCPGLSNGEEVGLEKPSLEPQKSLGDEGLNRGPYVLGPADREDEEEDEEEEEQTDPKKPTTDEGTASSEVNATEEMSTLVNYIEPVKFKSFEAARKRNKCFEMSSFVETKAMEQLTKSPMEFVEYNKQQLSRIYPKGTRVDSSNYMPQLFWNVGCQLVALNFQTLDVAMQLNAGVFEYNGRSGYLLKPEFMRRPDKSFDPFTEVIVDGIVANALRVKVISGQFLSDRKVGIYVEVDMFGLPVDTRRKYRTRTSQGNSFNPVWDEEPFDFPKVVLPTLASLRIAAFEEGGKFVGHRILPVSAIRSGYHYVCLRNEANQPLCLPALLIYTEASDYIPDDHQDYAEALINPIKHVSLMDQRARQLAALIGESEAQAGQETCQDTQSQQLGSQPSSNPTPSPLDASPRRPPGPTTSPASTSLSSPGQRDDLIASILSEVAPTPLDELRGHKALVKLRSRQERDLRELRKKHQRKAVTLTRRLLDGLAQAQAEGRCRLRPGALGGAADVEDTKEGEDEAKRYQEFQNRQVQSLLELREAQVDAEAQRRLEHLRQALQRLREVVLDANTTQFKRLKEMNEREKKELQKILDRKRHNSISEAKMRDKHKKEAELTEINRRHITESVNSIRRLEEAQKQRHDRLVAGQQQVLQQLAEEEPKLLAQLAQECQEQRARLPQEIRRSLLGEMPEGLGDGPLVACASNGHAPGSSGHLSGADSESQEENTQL
proKLK7 act: activates the human kallikrein-7 zymogen | activation, % at 7 µM | AID 652039 | P49862 | purified proKLK7, EDANS-DABCYL substrate fluorescence; 100% is mature enzyme control, 0% vehicle | 0.9% of 370,000 active;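 active = activation above the mean of all tested compounds plus 3 SD, computed per campaign excluding outliers beyond control limits, cut at about 13% in these data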
ADAM10 ctr: counter-screen for ADAM17 exosite inhibitors: inhibitors of human ADAM10; shares compounds with ADAM17 inh; recombinant ADAM10, EDANS/DABCYL FRET peptide cleavage, 3 h; inhibition, % at 6.95 µM; 47% of 2,900 active;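 active = mean inhibition over the triplicate runs exceeds the activity threshold set in the earlier primary screen, cut at about 20% in these data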;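 also: 0% = DMSO wells and 100% = marimastat wells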
ADAM17 confirm: human ADAM17 inhibition, confirmation. shares compounds with ADAM17 inh. recombinant ADAM17, EDANS/DABCYL QFRET peptide cleavage. inhibition, % at 6.95 µM. 65% of 2,900 active. AID 743257;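 active = mean inhibition across replicates above the hit cutoff set in the primary screen, cut at about 8.5% in these data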;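 also: 0% = DMSO wells and 100% = marimastat wells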
* hit, by the source's call; nt = no result given. Compounds with a hit are over-represented: about 2.9% of the library has one in this group of screens.

SMILES	PLC-gamma1 inh	ADAM10 inh	ADAM17 inh	PLC-beta3 inh	proKLK7 act	ADAM10 ctr	ADAM17 confirm
CC1(C)CC(=O)c2cc(OCC(=O)N3CCN(c4ccccc4F)CC3)ccc2O1	-251.4	-358.0	-134.2	-343.0	9.6	nt	nt
COc1cc(C(=O)NC(=S)NNC(=O)c2cnccn2)cc(OC)c1OC	-3.9	9.2	11.5*	-10.6	-1.2	4.3	3.4
CC(=O)O[C@@H](Cc1ccc(O)cc1)C(=O)CC(C)C	9.3	4.9	9.2*	5.7	0.0	1.3	2.1
Cn1c(=O)oc2cc(S(=O)(=O)NCCC(=O)N3CCN(c4ccccc4)CC3)ccc21	-0.5	0.4	-4.1	-8.3	-0.2	nt	nt
CC(C)(C)Cc1c(-c2ccc(F)cc2)nc2ccc(Br)cn12	6.5	10.6	4.6	5.9	0.2	nt	nt
COC(=O)c1cn(NC(=O)Cc2ccc(Cl)cc2)c(=O)c2ccccc12	-1.6	-6.3	0.9	-4.7	-1.1	nt	nt
O=C(COC(=O)c1ccc(O)cc1)Nc1ccc2[nH]c(=O)[nH]c2c1	2.2	-8.5	-3.6	-2.1	0.5	nt	nt
O=C(c1ccc(F)cc1)c1cn[nH]c1-c1ccccc1O	-1.5	2.3	-0.4	0.0	-0.1	nt	nt
C=CC[C@H](CC(=O)N[C@H](CO)Cc1ccccc1)C(=O)N[C@H](COC(=O)[C@@H](CC=C)CC(=O)OC(C)(C)C)Cc1c[nH]c2ccccc12	0.0	16.1	13.7*	-2.9	-0.2	27.1*	15.2*
COc1ccc(NC(=O)/C(=C\c2cccnc2)NC(=O)c2cccs2)cc1	-0.7	-3.4	-4.4	-2.6	-0.4	nt	nt
NS(=O)(=O)c1ccc(N/N=C/C=C/c2ccccc2[N+](=O)[O-])cc1	5.0	17.4	8.7*	-8.3	-0.2	18.6	18.5*
COc1cc(C)c(C(=O)Oc2cc(C)c(C(=O)O)c(O)c2C)c(O)c1C	4.3	10.0	11.1*	4.8	-0.5	15.5	10.7*
CCOCCn1c(COc2ccccc2)nc2ccccc21	2.5	3.2	9.4*	3.8	0.0	-8.7	-2.7
O=C(O)CC(CC(=O)Nc1ccc(F)c(Cl)c1)c1ccc(Cl)cc1Cl (stereo unspecified)	-0.2	11.6	1.5	-8.4	-0.1	nt	nt
Cc1ccc(-n2c(Cc3cccs3)nnc2SCC(=O)Nc2ccc(S(N)(=O)=O)cc2)cc1	-1.0	8.6	-0.3	2.0	0.3	nt	nt
COc1cc2c(cc1NC(=O)CSc1nnc(-c3ccccc3C)n1Cc1ccco1)oc1ccccc12	-1.0	18.5	10.1*	2.8	-0.2	21.8*	14.6*
COc1ccc(NC(=O)N2CCCC2C(=O)Nc2ccccc2F)cc1 (stereo unspecified)	-0.3	4.0	-3.9	-8.0	-0.1	nt	nt
COc1ccc(Cn2c(SC)nc3ccccc32)cc1[N+](=O)[O-]	4.0	15.7	8.7*	1.0	0.4	9.8	1.8
COc1cccc(Nc2nc(NCC3CCCO3)c3ccccc3n2)c1 (stereo unspecified)	-14.6	-15.6	-5.7	-17.1	0.1	nt	nt
O=C(NNC(=O)C1CC1)c1ccc(F)cc1F	-18.5	-13.6	-5.7	1.2	-0.3	nt	nt
Cc1[nH]c2ccccc2c1C(=O)COC(=O)c1c(-c2ccccc2Cl)noc1C	-1.9	19.6	9.5*	0.5	-2.6	32.6*	17.9*
CCOC(=O)c1ccc(N2C(=O)c3n[nH]c(C)c3C2c2ccc(OC)cc2OC)cc1 (stereo unspecified)	2.3	17.4	8.7*	-1.0	0.1	16.2	10.2*
CCCCCC(=O)N1C[C@H](n2cc(COC(=O)c3ccccc3)nn2)[C@@H](O)C[C@@H]1c1ccc(C)cc1	-2.3	16.3	9.8*	-0.1	-0.4	32.5*	17.0*
Cc1cccc(N2CCN(S(=O)(=O)c3ccc4c(c3)C(C)(C)C(=O)N4C)CC2)c1C	5.8	19.6	8.8*	-1.9	0.6	2.8	8.0
Cc1cc(N2CCCC2=O)cc(C)c1S(=O)(=O)NCCOc1ccc(C(C)(C)C)cc1	1.4	16.5	10.6*	1.6	-0.7	7.6	5.9

Bioassay records from PubChem BioAssay.
